D2 antagonist – HTS Assay for Allosteric Antagonists of the Human D2 Dopamine Receptor: Primary Screen for Antagonists. D(2) dopamine receptor (Homo sapiens), P14416. HEK293 TREx D2 cells, calcium flux, dopamine EC80. inhibition, % at 10 µM. 2% of 340,000 active. AID 485344, 2010; in the data active = inhibition above about 30%; inactive = below that, where a call was filed; also: 0% is about no effect
Target sequence (P14416 whole entry, looked up): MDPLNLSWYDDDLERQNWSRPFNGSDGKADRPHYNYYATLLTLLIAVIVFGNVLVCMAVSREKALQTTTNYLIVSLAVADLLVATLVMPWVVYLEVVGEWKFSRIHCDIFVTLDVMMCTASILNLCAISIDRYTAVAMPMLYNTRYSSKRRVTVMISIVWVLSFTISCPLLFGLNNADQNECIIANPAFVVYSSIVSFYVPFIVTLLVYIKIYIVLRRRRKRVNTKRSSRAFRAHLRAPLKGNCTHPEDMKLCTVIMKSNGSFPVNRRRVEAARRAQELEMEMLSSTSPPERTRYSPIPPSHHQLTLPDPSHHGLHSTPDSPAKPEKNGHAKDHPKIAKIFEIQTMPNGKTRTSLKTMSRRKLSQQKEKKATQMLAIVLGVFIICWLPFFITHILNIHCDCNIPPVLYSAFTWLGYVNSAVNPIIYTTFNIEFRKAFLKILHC
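In this primary screen, negative modulation is detected by tracking calcium flux after an EC80 dopamine challenge in inducible HEK293 T-REx D2 cells preexposed to test compound for 180 s.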
D2 ag-1 – HTS Assay for Allosteric Agonists of the Human D2 Dopamine Receptor: Primary Screen for Agonists; 0.53% of 340,000 active; HEK293 T-REx D2 cells, calcium flux agonist mode; AID 485358, 2010; activation, % at 2 µM; D(2) dopamine receptor (Homo sapiens), P14416;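 active = activation over 3 SD above normal in the single-dose calcium agonist read, cut at about 30% in these data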; also: 0% is about no effect
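HEK293 Trex D2 cells, tetracycline-induced, o/n 30 C 5% CO2; no-wash Ca dye, RT 30–90 min; 10-cycle baseline, 23 nl cpd added, kinetic Ca read 180 s; agonist hits = positive Ca response.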
D2 ag-2 – Beta-Arrestin HTS for Positive Allosteric Modulators of the Human D2 Dopamine Receptor: Agonists. 0.084% of 360,000 active. D(2) dopamine receptor (Homo sapiens), P14416. activation, % (no concentration beside the values). DiscoveRx PathHunter D2 beta-arrestin, luminescence, 90 min; 100% = 57 uM dopamine signal. AID 624465, 2012; in the data active = activation above about 40%; inconclusive = between about 15% and that limit
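Agonist mode: compounds alone added to overnight-plated D2 PathHunter cells for 90 min at 37 C, with 57 uM final dopamine (EC100) defining full response. Beta-arrestin recruitment detected by chemiluminescent reagent, read after 1 h at ambient temperature.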
D2 PAM-1 – Beta-Arrestin HTS for Positive Allosteric Modulators of the Human D2 Dopamine Receptor: Potentiators; D(2) dopamine receptor (Homo sapiens), P14416; DiscoveRx D2 beta-arrestin cells, luminescence, 90 min; 100% = 57 uM dopamine signal; potentiation, % (test concentration not listed); 0.23% of 360,000 active; AID 624464, 2012; in the data active = potentiation above about 50%; inconclusive = mostly about 30% to 49%
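D2 cells co-treated with compound plus 50 nM dopamine (EC20) for 90 min at 37 deg C to detect potentiation. Beta-arrestin recruitment was read as enzyme-fragment luminescence after 1 h at ambient temperature. Full response was set by 57 uM dopamine.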
D2 PAM-2 – HTS Assay for Positive Allosteric Modulators of the Human D2 Dopamine Receptor: Primary Screen for Potentiators. HEK293 T-REx D2, calcium flux, EC20 dopamine potentiation. potentiation, % at 10 µM. 0.34% of 340,000 active. AID 485347, 2010;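 active = potentiation over 3 SD above the plate norm, cut at about 30% in these data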; also: 0% is about no effect
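Tetracycline-induced Hek293 Trex D2 cells, force-coupled to calcium, loaded with no-wash calcium dye. Compound added with 180 s kinetic read for agonism, then EC20 dopamine and a further 180 s read for potentiation.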
* hit, by the source's call; ? = inconclusive; . = no result shown. Most compounds without a hit are left out; they make up all but 2.4% or so of the library.

SMILES	D2 antagonist	D2 ag-1	D2 ag-2	D2 PAM-1	D2 PAM-2
CN(C)CCOc1ccccc1-c1ccccc1	.	.	-0.9	-14.8	.
COc1ccccc1C(O)P(=O)(OC(C)C)c1ccc(N(C)C)cc1 (stereo not drawn)	31.2*	0.5	0.3	-3.6	-3.2
O=C(Nc1cccc(F)c1)NC1CCN(Cc2ccccc2)CC1	88.6*	0.4	-2.6	-17.7	-29.4
CCCOC(=O)c1ccc(NC(=O)c2nc3nc(C)cc(C)n3n2)cc1	7.8	-0.7	-3.0	-7.6	31.1*
CC(C)Oc1ccc(CNC(=O)CCCN2C(=O)c3cccnc3Oc3ccc(Cl)cc32)cc1	.	-0.8	.	.	4.0
Oc1cc(-c2ccccc2)c2ccccc2c1	-6.1	0.8	45.5*	29.8	-5.4
COc1ccc2nc(N(Cc3cccnc3)C(=O)c3ccco3)sc2c1	.	0.3	.	.	-1.0
Cc1cccc(NS(=O)(=O)c2ccc(-c3ccc(=O)[nH]n3)o2)c1	.	.	3.7	-3.5	.
O=C1N=c2ccccc2=C1c1sc(=S)n(CC2CCCO2)c1O (stereo not drawn)	2.2	-2.2	13.3	107.6*	4.4
CCOc1ccc(NC(=S)N2CCN(S(=O)(=O)c3ccccc3)CC2)cc1	16.3	39.4*	-2.1	4.3	-9.5
CC(C)Cn1c(CN2CCN(c3cccc(Cl)c3)CC2)nc2c1c(=O)[nH]c(=O)n2C	.	-0.9	.	.	2.4
Oc1ccccc1N1CCN(C(c2ccccc2)c2ccccc2)CC1	30.3*	-0.2	-4.5	-3.1	-1.6
OCCCN1CCN(CCOc2ccccc2-c2ccccc2)CC1	66.6*	-0.1	-3.0	-10.7	-28.4
O=C(O)CCc1ccc(-c2ccccc2)n1-c1cccc(Br)c1	.	-1.6	.	.	-2.8
CCOc1cc(/C=C2\SC(=S)N(Nc3ccccc3)C2=O)ccc1O	35.1*	8.4	-8.8	-26.7	9.0
COc1cccc(-c2nn3c(=O)cc(CN4CCN(S(=O)(=O)c5ccc(C)cc5)CC4)nc3s2)c1	.	1.5	.	.	11.1
CC1CCN(C(c2ccc(F)cc2)c2sc3nc(-c4ccco4)nn3c2O)CC1 (stereo not drawn)	.	0.3	.	.	13.0
COc1ccc(CC(=O)Nc2c(C(=O)Nc3ccc(F)cc3)oc3ccccc23)cc1OC	.	0.7	.	.	3.3
CC(C)C(NC(=O)C12CC3CC(CC(C3)C1)C2)C(=O)NC1=NCCS1 (stereo not drawn)	-5.9	0.2	.	.	15.3
O=C(COc1ccc(S(=O)(=O)N2CCOCC2)cc1Cl)NCc1ccccn1	24.7	0.6	0.9	0.5	33.6*
N/C(=N\N=C/c1ccc(F)cc1)N/N=C\c1ccc(F)cc1	40.3*	-1.5	4.1	-43.7	3.5
COC(=O)c1ccc(/C=C(\C#N)C(=O)NC(C)c2ccccc2)cc1 (stereo not drawn)	8.1	-0.8	-6.9	-9.1	10.0
Cc1ccc(S(=O)(=O)N(C)C)cc1NC(=S)N(CCC#N)Cc1cccnc1	43.5*	-0.1	-4.6	-15.8	-13.1
CNC(=O)C1CCC(Cn2c(=O)c3sccc3n(CC(=O)NCc3ccc(F)cc3)c2=O)CC1 (stereo not drawn)	.	-0.5	.	.	9.7
CCOC(=O)N1CCC(NC(=O)Cc2ccccc2)CC1	-1.4	0.1	-5.3	-15.7	-3.0
SMILES	D2 antagonist	D2 ag-1	D2 ag-2	D2 PAM-1	D2 PAM-2
CC1(C)C(c2cccs2)=[N+]([O-])C2(CCCCC/C2=N\O)N1O (stereo not drawn)	5.5	-0.9	5.3	?	11.6
OCCN(Cc1nc(-c2ccc3c(c2)OCO3)no1)Cc1cccs1	38.8*	0.6	-5.1	-11.5	-15.4
CC(C)CCn1nnc2sc(-c3ccccc3)cc2c1=O	.	2.6	.	.	7.8
O=S(=O)(c1ccccc1)N1CCN(CC2CC3C=CC2C3)CC1 (stereo not drawn)	0.5	-0.6	-3.9	-8.5	-2.2
OC(COc1cccc2ccccc12)CN1CCN(c2ccc(Cl)cc2)CC1 (stereo not drawn)	7.7	7.6	3.5	-12.0	-12.1
Cc1cc(C)c(Cn2c(C)c(CNCCCc3ccccc3)c(C(=O)O)c2C)c(C)c1	.	-0.5	.	.	0.9
CCCCC1(C)OC(=O)C(=Cc2ccc(-c3ccc(Cl)c(C(=O)O)c3)o2)C(=O)O1 (stereo not drawn)	41.9*	-1.9	-0.3	7.5	-3.3
COc1ccccc1CNC(=O)COC(=O)C1CCN(S(=O)(=O)c2ccc(C)c(C)c2)CC1	-13.5	0.1	2.5	5.3	30.2*
COc1ccc(C2=NOC(C(=O)NCc3ccc(F)cc3)C2)cc1OC (stereo not drawn)	8.5	-0.1	1.0	-7.7	37.0*
O=C(O)C1=C[C@@H](c2ccc3c(c2)OCO3)C[C@@H](OCc2ccc(CO)cc2)O1	-8.1	0.0	1.2	-36.2	11.6
COc1ccc(-c2cc(=O)oc3cc(OC(C)C(=O)NC(Cc4c[nH]c5ccc(O)cc45)C(=O)O)ccc23)cc1 (stereo not drawn)	-21.6	4.7	4.0	-13.9	-5.1
Cc1ccc(NC2=Nc3ccccc3CC2)cc1	60.6*	0.9	-5.1	-56.0	-26.9
CCC(=O)N1CCN=C1SCc1ccc(Cl)cc1	5.2	-0.1	-0.6	-8.6	30.4*
CC(=O)N1C(C)(C)CC(=NOC(=O)c2ccc(C)cc2)CC1(C)C	-19.6	-0.4	?	67.3*	-1.9
Cc1onc(-c2ccccc2)c1C(=O)NNC(=O)c1ccccc1	1.8	-0.5	-5.6	0.0	14.0
CC(C)NC(=O)c1ccc(C2SCC(=O)N2Cc2ccccc2)cc1 (stereo not drawn)	50.3*	0.0	2.2	0.4	8.3
Cc1ccc(C(=O)Nc2ccccc2)cc1S(=O)(=O)N1CCN(C)CC1	35.1*	0.7	2.2	-2.3	-2.7
CSc1nc2ccc(NC(=O)c3cccs3)cc2s1	.	.	3.2	-19.4	.
CC1CCCN(Cc2c(O)ccc3c4c(c(=O)oc23)CCCC4)C1 (stereo not drawn)	36.0*	0.1	-4.6	-31.0	-20.2
COc1ccc(OCC(=O)Nc2nnc3n2CCS3)cc1	.	0.8	.	.	8.9
COc1ccc2c3c(cccc13)N(C)N=C2C	-1.1	-0.3	7.3	56.4*	8.4
O=C(Cn1cc(SCc2ccc(F)cc2)c2ccccc21)N1CCCCC1	.	.	.	.	0.8
Fc1cccc(CN2CCC(Cc3ccccc3)CC2)c1	55.7*	-4.0	1.3	-66.1	0.6
